Results published in PubChem BioAssay (NCATS).
Values without a mark were called inactive. Inconclusive results are not listed. Active and inactive are the calls of the source. Unless noted, calls follow the shape of the dose curve; as a rule, active = well fitted curve in either direction with a large enough effect (not every such curve was filed as active); inconclusive = small, poorly fitted or top-dose-only effect, or another doubt; inactive = flat fitted curve, though single readings scatter.

Experiments:
[1] = target: Lysosomal acid glucosylceramidase (Homo sapiens) (UniProt P04062); experiment: Glucocerebrosidase-p2 (AID 348; in the data active = potency below about 10 µM; also: potency is read from the fitted curve at half-maximal effect); conditions: purified GBA, blue fluorogenic substrate, 40 min
Procedure, shortened: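 Compounds titrated from 0.6 nM upwards against 0.2 nM enzyme in pH 5.9 citric acid/KH2PO4, taurocholate, tween-20; blue fluorogenic substrate 80 uM, 40 min room temperature, stopped and read Ex 365/Em 440 for AC50.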

[2] = AP1 Signaling Pathway (AID 357); conditions: ME-180 AP-1-bla reporter, EGF-induced, beta-lactamase ratio, 5 h; at 7.69 µM (top of the series) unless noted;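 also: ME-180 reporter cells stimulated with EGF at its EC50 level; % is scaled to controls: 0 for no effect and ±100 for the full control effect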
Procedure, shortened: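 A ratiometric CCF4 readout (405 nm excitation; 460 and 530 nm emission) quantified AP-1-driven beta-lactamase in ME-180 cells after 5 h with compound and EC50 EGF; AC50 values were derived for activators and inhibitors.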

[3] = NFAT Signaling Pathway (AID 444); conditions: Jurkat NFAT-bla M1, carbachol, beta-lactamase ratio, 5 h; at 7.69 µM (top of the series) unless noted;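 also: carbachol stimulus at about its EC50 of 1 µM final; % is scaled to controls: 0 for no effect and ±100 for the full control effect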
Procedure, shortened: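 Jurkat cells carrying an NFAT-driven β-lactamase reporter and co-transfected muscarinic M1 receptor were treated with compound plus carbachol (1 uM final, an EC50 level) for 5 h at 37 °C. CCF4 loading followed for 1 h at RT; 460/530 nm ratio gave %activity.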

[4] = Stat Signaling Pathway (AID 446); conditions: ME-180 SIE beta-lactamase reporter, IL-6 stimulated, 5 h; at 7.69 µM (top of the series) unless noted;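 also: ME-180 cervical cancer cells given 40 pM IL-6 alongside compound; SIE-controlled beta-lactamase reporter measured as 460/530 nm FRET emission ratio; % is scaled to controls: 0 for no effect and ±100 for the full control effect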
Procedure, shortened: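 ME-180 cells carrying a SIE-driven beta-lactamase reporter are stimulated with 40 pM IL-6 for 5 h at 37C in the presence of compound. The 460/530 nm FRET substrate ratio is read after 2.5 h at RT. Data are normalised to 300 pM IL-6 and to 125 nM JAK inhibitor controls.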

[5] = target: Glucocorticoid receptor (Homo sapiens) (UniProt P04150); experiment: GR-GFP Redistribution (AID 450;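 active = compounds whose dose series gives a full or clear partial fitted curve of increased nuclear translocation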; also: potency is read from the fitted curve at half-maximal effect); conditions: U2OS GR-GFP nuclear translocation, laser cytometry, 2 h
[6] = target: Glucocorticoid receptor (Homo sapiens) (UniProt P04150); experiment: GR-EFC Redistribution (AID 451; calls by dose curve; also: potency is read from the fitted curve at half-maximal effect); conditions: CHO-K1 GR-EFC translocation, beta-gal luminescence, 2 h
Procedure, shortened: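 CHO-K1 cells stably expressing nuclear-localized β-gal enzyme acceptor and GR fused C-terminally to the enzyme donor fragment; ligand-driven nuclear translocation restores β-gal by complementation. Compounds titrated up to 46 uM final, 2 h at 37 °C; luminescence read.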

[7] = target: Mitogen-activated protein kinase 10 (Mus musculus) (UniProt Q61831); experiment: JNK3 AlphaScreen Assay (AID 530); conditions: JNK3 lysate, c-Jun phosphorylation; series mostly up to 11.4 µM;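 also: kinase came from lysate of stimulated human HepG2 cells; signal reports phosphorylation of biotinylated GST-cJun 1-79 at Ser73 with 10 µM ATP; % is scaled to controls: 0 for no effect and ±100 for the full control effect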
Procedure, shortened: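 Inhibitors reduce antibody binding to phosphorylated biotin-cJun, lowering AlphaScreen luminescence. Lysates from HepG2 cells pre-activated by IL-1beta plus TNF-alpha supplied JNK3; compounds were titrated.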

[8] = target: 3',5'-cyclic-AMP phosphodiesterase 4B (Homo sapiens) (UniProt Q07343); experiment: qHTS Assay for Inhibitors of PDE-IV (AID 607; active = well fitted activation curve with a large enough effect in the main read-out, with a control signal flat, not every such curve was filed as active; also: % of control where 0% means no effect); conditions: HEK293 ACTOne CNG channel cells, membrane potential fluorescence; series mostly up to 22.9 µM
Procedure, shortened: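 HEK293 ACTOne cells with CNG channel (1000/well), endogenous PDE4; membrane potential dye, compounds up to 22.9 uM final. Fluorescence Ex 535/Em 590; RO 20-1724 (100 uM final) as reference.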

[9] = qHTS Assay for Identification of Small Molecule Agonists for Hypoxia Response Element Signaling Pathway (AID 914; active = well fitted activation curve with a large enough effect in the signal ratio, with a control signal flat, not every such curve was filed as active; the % refers to the signal ratio; also: % of control where 0% means no effect); conditions: ME-180 (cervical carcinoma) HRE-bla reporter, beta-lactamase ratio, CoCl2, 17 h; activation: stronger effect = higher value
Procedure, shortened: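 Compounds in a titration series were added to ME-180 reporter cells alongside an EC50 level of CoCl2. After 17 hours, beta-lactamase activity was read as the 460nm/530nm emission ratio of CCF4, giving AC50 values.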

[10] = target: Cytochrome P450 2D6 (Homo sapiens) (UniProt P10635); experiment: qHTS Assay for Inhibitors and Substrates of Cytochrome P450 2D6 (AID 891; active = well fitted inhibition curve with a large enough effect; also: nearly all actives have a fitted effect of over 60% in size; also: potency is read from the fitted curve at half-maximal effect); conditions: recombinant CYP2D6, luciferin-ME EGE luminescence; series mostly up to 11.4 µM
Procedure, shortened: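 Human CYP2D6 (5 nM) with 30 uM Luciferin-ME EGE (at Km) in 100 mM KPO4, compound preincubated 10 min, then NADPH regeneration system for 60 min at room temperature. Luciferin read by luminescence; normalized to 1.43 uM quinidine.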

[11] = target: Cytochrome P450 2C19 (Homo sapiens) (UniProt P33261); experiment: qHTS Assay for Inhibitors and Substrates of Cytochrome P450 2C19 (AID 899; active = well fitted inhibition curve with a large enough effect; also: nearly all actives have a fitted effect of over 60% in size; also: potency is read from the fitted curve at half-maximal effect); conditions: recombinant CYP2C19, luciferin-H EGE luminescence; series mostly up to 11.4 µM
Procedure, shortened: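 In 50mM KPO4, the reaction held 5nM enzyme and KM-level (10uM) Luciferin-H EGE; it ran 60 min at 37C after NADPH regeneration and a 10 min compound preincubation. Luminescence values were scaled to 57uM ketoconazole as complete inhibition.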

Chain of Lysosomal acid glucosylceramidase (Homo sapiens) (P04062 whole entry, looked up): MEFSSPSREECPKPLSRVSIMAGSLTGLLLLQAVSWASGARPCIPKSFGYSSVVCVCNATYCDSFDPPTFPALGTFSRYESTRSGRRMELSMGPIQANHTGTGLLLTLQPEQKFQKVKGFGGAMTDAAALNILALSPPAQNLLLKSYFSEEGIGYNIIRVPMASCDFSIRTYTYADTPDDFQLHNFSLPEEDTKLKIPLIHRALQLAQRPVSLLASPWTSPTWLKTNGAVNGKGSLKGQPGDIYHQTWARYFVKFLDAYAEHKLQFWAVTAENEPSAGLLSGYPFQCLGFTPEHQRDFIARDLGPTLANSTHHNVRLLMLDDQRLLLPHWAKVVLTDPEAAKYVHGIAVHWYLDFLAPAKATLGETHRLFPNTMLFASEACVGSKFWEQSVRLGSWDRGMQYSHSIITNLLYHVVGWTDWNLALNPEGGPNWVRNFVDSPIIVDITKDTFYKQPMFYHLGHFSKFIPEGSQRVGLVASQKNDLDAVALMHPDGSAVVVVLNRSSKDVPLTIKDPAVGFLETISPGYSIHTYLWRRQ
Chain of Cytochrome P450 2C19 (Homo sapiens) (P33261 whole entry, looked up): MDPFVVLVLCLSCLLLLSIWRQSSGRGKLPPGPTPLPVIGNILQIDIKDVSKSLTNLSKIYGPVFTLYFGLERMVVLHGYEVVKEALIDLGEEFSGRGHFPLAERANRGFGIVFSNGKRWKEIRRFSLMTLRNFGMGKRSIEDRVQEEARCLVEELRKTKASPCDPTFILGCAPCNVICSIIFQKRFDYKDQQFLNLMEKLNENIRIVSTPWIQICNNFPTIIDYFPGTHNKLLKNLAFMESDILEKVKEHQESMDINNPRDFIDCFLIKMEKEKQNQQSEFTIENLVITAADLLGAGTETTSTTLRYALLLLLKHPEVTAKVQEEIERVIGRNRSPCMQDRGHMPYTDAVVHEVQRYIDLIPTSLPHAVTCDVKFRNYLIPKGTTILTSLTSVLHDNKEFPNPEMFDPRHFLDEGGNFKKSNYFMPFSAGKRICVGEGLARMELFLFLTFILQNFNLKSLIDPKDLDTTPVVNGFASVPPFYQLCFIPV
Chain of Glucocorticoid receptor (Homo sapiens) (P04150 whole entry, looked up, the tested form may be a part): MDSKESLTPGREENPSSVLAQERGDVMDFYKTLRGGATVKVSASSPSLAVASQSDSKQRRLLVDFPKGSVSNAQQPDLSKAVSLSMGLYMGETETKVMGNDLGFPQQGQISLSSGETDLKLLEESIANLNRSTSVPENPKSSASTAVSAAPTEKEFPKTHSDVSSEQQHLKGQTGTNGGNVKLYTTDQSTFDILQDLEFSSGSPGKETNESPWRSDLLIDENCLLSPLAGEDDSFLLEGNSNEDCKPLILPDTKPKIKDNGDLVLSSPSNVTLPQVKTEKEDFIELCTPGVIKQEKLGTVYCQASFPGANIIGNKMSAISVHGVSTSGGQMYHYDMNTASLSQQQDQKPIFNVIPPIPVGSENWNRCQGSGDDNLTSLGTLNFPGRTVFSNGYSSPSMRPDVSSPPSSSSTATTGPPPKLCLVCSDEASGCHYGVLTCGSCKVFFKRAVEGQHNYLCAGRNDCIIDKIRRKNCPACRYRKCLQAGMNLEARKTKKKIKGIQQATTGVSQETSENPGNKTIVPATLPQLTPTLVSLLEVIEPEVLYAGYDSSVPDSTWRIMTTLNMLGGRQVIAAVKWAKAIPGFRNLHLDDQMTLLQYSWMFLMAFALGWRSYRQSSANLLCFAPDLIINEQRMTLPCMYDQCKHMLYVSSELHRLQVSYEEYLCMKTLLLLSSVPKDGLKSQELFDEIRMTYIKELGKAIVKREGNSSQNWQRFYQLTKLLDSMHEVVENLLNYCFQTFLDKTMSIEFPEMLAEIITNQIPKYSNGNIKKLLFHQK
Chain of 3',5'-cyclic-AMP phosphodiesterase 4B (Homo sapiens) (Q07343 whole entry, looked up): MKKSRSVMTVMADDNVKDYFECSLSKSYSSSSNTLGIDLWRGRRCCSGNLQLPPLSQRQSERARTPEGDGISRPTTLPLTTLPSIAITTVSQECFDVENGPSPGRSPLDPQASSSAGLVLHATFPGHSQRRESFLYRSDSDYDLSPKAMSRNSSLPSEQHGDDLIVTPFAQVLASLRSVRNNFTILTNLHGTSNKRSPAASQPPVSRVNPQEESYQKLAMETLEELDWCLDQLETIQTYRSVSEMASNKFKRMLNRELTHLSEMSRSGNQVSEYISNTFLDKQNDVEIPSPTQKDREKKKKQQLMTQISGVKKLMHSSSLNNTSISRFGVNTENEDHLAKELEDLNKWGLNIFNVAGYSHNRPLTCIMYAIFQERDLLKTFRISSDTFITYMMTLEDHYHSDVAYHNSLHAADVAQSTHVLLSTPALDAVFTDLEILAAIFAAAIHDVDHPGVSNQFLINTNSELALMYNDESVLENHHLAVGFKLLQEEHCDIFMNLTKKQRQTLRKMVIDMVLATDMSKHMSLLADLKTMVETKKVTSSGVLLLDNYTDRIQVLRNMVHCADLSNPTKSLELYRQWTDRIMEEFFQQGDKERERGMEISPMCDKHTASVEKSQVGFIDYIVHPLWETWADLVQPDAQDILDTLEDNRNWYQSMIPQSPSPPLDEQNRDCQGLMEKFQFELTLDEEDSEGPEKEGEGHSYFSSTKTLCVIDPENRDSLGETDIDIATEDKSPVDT
Chain of Cytochrome P450 2D6 (Homo sapiens) (P10635 whole entry, looked up): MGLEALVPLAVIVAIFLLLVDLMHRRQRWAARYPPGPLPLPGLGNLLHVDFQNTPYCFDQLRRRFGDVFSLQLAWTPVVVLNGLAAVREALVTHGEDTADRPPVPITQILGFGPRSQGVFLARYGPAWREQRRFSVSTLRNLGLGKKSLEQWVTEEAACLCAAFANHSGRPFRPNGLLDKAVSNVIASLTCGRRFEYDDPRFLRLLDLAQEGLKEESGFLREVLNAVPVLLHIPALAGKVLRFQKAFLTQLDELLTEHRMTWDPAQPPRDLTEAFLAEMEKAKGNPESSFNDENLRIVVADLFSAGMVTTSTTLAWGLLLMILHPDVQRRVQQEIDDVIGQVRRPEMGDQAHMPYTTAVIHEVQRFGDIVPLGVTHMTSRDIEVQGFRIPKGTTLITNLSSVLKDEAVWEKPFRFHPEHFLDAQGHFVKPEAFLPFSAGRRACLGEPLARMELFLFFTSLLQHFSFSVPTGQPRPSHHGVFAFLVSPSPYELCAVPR

SMILES | Potency [1] [µM] | activity change, negative = inhibition [2] [%] | activity change, negative = inhibition [3] [%] | activity, negative = inhibition [4] [%] | Potency [5] [µM] | Potency [6] [µM] | Potency [7] | Potency [8] | activation [9] [%] | Potency [10] | Potency [11]
O=c1[nH][nH]c(=S)c(=O)[nH]1 | > 11.4 | -2.98 | 12.7 | 3.19 | > 46 | > 9.22 | inactive | inactive | 5.24 |  | 
O=C(O)[C@@H]1CCCN1Cc1ccc2c(c1)OCO2 | > 11.4 | 2.76 | 10.2 | 0.869 | > 46 | > 9.22 | inactive | inactive | 7.45 |  | 
NCCC1([N+](=O)[O-])CCNCC1 | > 11.4 | 2 | 12.9 | -18.7 | > 46 | > 9.22 | inactive | inactive | 13.3 |  | 
Clc1ccccc1/C=C\c1ccnc2ccccc12 | > 11.4 | -23.6 | 2.98 | 1.25 | > 46 | > 9.22 | inactive | inactive | -24.5 |  | 
NS(=O)(=O)c1cc(C(=O)O)c(Cl)c([N+](=O)[O-])c1Cl | > 11.4 | 10.9 | 18.5 | 13.1 | > 46 | > 9.22 | inactive | inactive |  | inactive | inactive
CC(C)(CO)N1CCN(C(=S)Nc2ccccc2)CC1 | > 11.4 | 7.77 | 17.5 | -2.59 | > 46 | > 9.22 | inactive | inactive | 10 |  | 
c1ccc(-c2nnn(CCN3CCCCC3)n2)cc1 | > 11.4 | 10.5 | -5.15 | 1.18 | > 46 | > 9.22 | inactive | inactive | -4.81 |  | 1.26 µM (active)
c1ccc(-c2cc(-c3cc(-c4ccccn4)[nH]n3)n[nH]2)nc1 | > 11.4 | 4.94 | 1.51 | -2.75 | > 46 | > 9.22 | inactive | inactive | 3.17 |  | 
Cc1cc(=O)oc2cc(O)c(CN(C)CC(=O)O)cc12 | > 11.4 | 8.78 | 10.9 | -5.54 | > 46 | > 9.22 | inactive | inactive | 2.1 |  | inactive
COc1ccc(N(CC(=O)O)N=O)cc1 | > 11.4 | 1.5 | 11.2 | 2.83 | > 46 | > 9.22 | inactive | inactive | 10.3 |  | inactive
CC(C)CNc1nc2ncnc(N)c2[nH]1 | > 11.4 | 5.51 | 1.95 | -10.8 | > 46 | > 9.22 | inactive | inactive | 10.3 |  | 
c1ccc(CCN2CCN=C2Cc2ccccc2)cc1 | > 11.4 | 6.53 | -21.9 | 14.6 | > 46 | > 9.22 | inactive | inactive |  | 0.126 µM (active) | 
O=C(O)CCCc1ccc2ccccc2c1 | > 11.4 | -3.28 | -9.96 | 3.96 | > 46 | > 9.22 | inactive | inactive | -6.23 |  | 
CC(C)[C@](N)(C(=O)O)c1ccccc1 | > 11.4 | -9.87 | 5.98 | 29.8 | > 46 | > 9.22 | inactive | inactive |  | inactive | 
CC(C)(C)c1ccc(O)c(CN(Cc2cc(C(C)(C)C)ccc2O)C2CCCCC2)c1 | > 11.4 | 5.42 | -3.2 | 6.32 | > 46 | > 9.22 | inactive | inactive |  | 0.501 µM (active) | 1.58 µM (active)
O=C(O)c1ccc2c(c1C(=O)O)C(=O)OC2(c1ccc(O)cc1)c1ccc(O)cc1 | > 11.4 | 2.33 | 0.0722 | 1.84 | > 46 | > 9.22 | inactive | inactive | 9.96 |  | 
